# The entries come from a sample that favours hits as a whole.
# Dicer inh: human Dicer pre-microRNA cleavage inhibition | z-score at 25 µM | cat-ELCCA pre-miR-21 Dicer processing, chemiluminescence; active compounds read high | Q9UPY3 | 47,000 tested, 6% active; in the data active = z-score above about 3, passing the limit was not always enough;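 note: plate controls were vehicle for no effect and no enzyme for full effect; higher signal means more uncleaved substrate so more Dicer inhibition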
# * hit, by the source's call; ! = not confirmed by another sample.
SMILES,Dicer inh
N#Cc1c(NC(=O)CSc2ccc(Cl)cc2)sc2c1CCC2,0.24
Cc1ccc(-c2n[nH]c(=O)c3ccccc23)cc1S(=O)(=O)NC(C)(C)C,0.82
CNC(=O)c1ncnnc1N(C)C(=O)NCc1ccccc1,0.99
CC(C)n1c(NCc2ccccc2O)nc2ccccc21,0.13
CC1CCN(Cc2c(O)ccc3ccccc23)CC1,1.6
COc1ccccc1NC(=O)NC(N)=O,1.6
CCOC(=O)c1oc2ccccc2c1CSc1ccccn1,-0.38
CSC(N)=Nc1ccc(Cl)cc1,3*!
COc1ccc(-c2cc(-c3ccc(OC)cc3)c3c(=O)n(C)c(=O)n(C)c3n2)cc1,3.4*
CC1=C(C(=O)Nc2ccc(Br)cn2)C(c2ccc(C)cc2)C2=C(CC(C)(C)CC2=O)N1 (centres undefined),-0.43
O=C(Oc1ccc(Cl)c2cccnc12)N1CCOCC1,-1.1
CCOC(=O)c1c(NC(=O)CC)sc2c1CC(C)(C)OC2,1
CC1(C)NC(=O)N(CC(O)CN(Cc2ccccc2)Cc2ccccc2)C1=O (centres undefined),3*
Cc1ccc([N+](=O)[O-])cc1S(=O)(=O)N1CCN(Cc2ccc3c(c2)OCO3)CC1,0.86
Cc1[nH]ccc(=O)c1OCc1ccc(Cl)cc1,-0.76
CC(NC(=O)c1ccc(Cl)cc1)C(=O)O (centres undefined),0.92
Cc1cccc(NC(c2ccncc2)c2ccc3cccnc3c2O)c1 (centres undefined),0.59
Cc1cc(C)cc(Oc2coc3cc(OC(C)C(=O)OCC(C)C)ccc3c2=O)c1 (centres undefined),3.6*
CCS(=O)(=O)Nc1c(C)n(C)n(-c2ccccc2)c1=O,1.7
O=C1NC(c2ccccc2Cl)Nc2sc3c(c21)CCCC3 (centres undefined),5.9*
COc1ccc(-c2noc(-c3cccs3)n2)cc1OC1CCCC1,-1.3
O=C(COc1ccc(F)cc1)N(Cc1cccs1)C1CCS(=O)(=O)C1 (centres undefined),1.4
CCOc1ccc(C(=O)Cn2c(C)[n+](C)c3ccccc32)cc1,-1.2
OCCCc1nc2ccccc2n1Cc1ccc(F)cc1,-0.32
COc1ccc(-c2nc3n(n2)C(c2ccc(Cl)cc2)C2=C(CCCC2=O)N3)cc1OC (centres undefined),-0.28
SMILES,Dicer inh
COc1ccc(OC)c(Nc2nc3nonc3nc2Nc2ccc(F)cc2)c1,4.1*
CC(=O)c1ccc(-c2ccc(C(C)=O)cc2)cc1,-1.5
CC(=O)Oc1ccccc1/C(=C/C=C(c1ccccc1)c1ccccc1)N1CCOCC1,4.3*
CCN(CC)CCNC(=O)c1ccc(N)cc1,-0.12
Cc1ccc(C)n1-c1ccc(-n2c(C)ccc2C)cc1,-0.06
CCOC(=O)NC(Nc1cc(F)ccc1C)(C(F)(F)F)C(F)(F)F,-0.99
O=c1c(=O)n2c(nn1Cc1ccc(F)cc1)sc1ccccc12,-0.64
Cc1cccc(C)c1OCc1nnc2c3cnn(-c4ccccc4)c3ncn12,-1.4
Cc1ccc(C(=O)CC2(O)C(=O)N(CCc3ccccc3)c3ccc(Br)cc32)s1 (centres undefined),4.9*
CCN(C(=O)c1cnccc1C(F)(F)F)c1cccc(C)c1C,-0.66
O=C1C=C(Nc2ccccc2O)c2ccccc2C1=O,-5
C/C(=N\NC1=NCCN1)c1ccc([N+](=O)[O-])cc1,0.01
Cc1ccc2ncnc(NCc3ccco3)c2c1,4.5*
O=C(NCc1ccc(S(=O)(=O)Nc2ccc3c(c2)OCCO3)s1)c1ccc(Cl)cc1,0.24
O=C(ON=C1CCC2(CC1)OCCO2)c1cccc([N+](=O)[O-])c1,1.9
Cn1nc(-c2ccc(/C=C(\C#N)S(=O)(=O)c3ccc(C(F)(F)F)cn3)s2)cc1C(F)(F)F,-0.07
O=S(=O)(NCCc1ccccn1)c1ccc2c(c1)OCCCO2,0.54
Nc1ccc(-c2nc3ccccc3s2)cc1,2.9
Cc1ccc(NC(=S)Nc2ccccn2)cc1C,0.98
Cc1c(CC(=O)NNS(=O)(=O)c2ccccc2C(F)(F)F)sc2ccc(Cl)cc12,0.58
CN1C(=O)CS/C1=N/N=C/c1cn(-c2ccccc2)nc1-c1ccccc1,-1.3
CC(C)S(=O)(=O)C/C(N)=N/OCc1c(Cl)cccc1Cl,0.21
COc1ccc(OCc2nnc3n2N=C(c2ccc(C)cc2)CS3)cc1,1.6
CN=C1SC(CC(=O)O)C(=O)N1C (centres undefined),20*
COc1ccc(C2SCCN2S(=O)(=O)c2ccc(Br)cc2)cc1 (centres undefined),3.7*
SMILES,Dicer inh
COC(=O)CSc1nc2sc3c(c2c(=O)n1-c1ccc(OC)cc1)CCCC3,24
NC(=O)CSc1nnc2n(Cc3ccccc3)c(=O)c3c(n12)-c1ccccc1CC31CCCCC1,3
C=C(C)Cn1c(-c2ccc(OC)c(OC)c2)nc2ccccc21,0.41
O=C(O)c1cc(NCc2ccc3c(c2)OCO3)ccc1N1CCOCC1,2.8
COc1ccc(-c2cnn3c(-c4ccccc4)cc(C)nc23)cc1OC,-0.15
CCOC(=O)CNC(=O)c1ccccc1Cl,1.3
O=C(O)CCC(=O)N1CCc2c([nH]c3ccccc23)C1C(F)(F)F (centres undefined),1
O=S(=O)(c1ccc(-c2noc(-c3ccccc3)n2)cc1)N1CCOCC1,3.3*
CC(C)(C)C(=O)/C=C1\C(=O)Nc2ccc(Br)cc21,-0.16
CC1=CC(C)(C)N(C(=O)Nc2ccccc2)c2c(C)cc(C)cc21,1.5
COC(=O)C1=NN(c2ccccc2OC)C2C(=O)N(c3ccccc3OC)C(=O)C12 (centres undefined),-0.64
Clc1ccc(N2C=Nc3cc(Cl)c(Cl)cc3C2)cc1Cl,3.1*
CC(=O)NNC(=S)Nc1cccc(F)c1,-1.2
CN1CCN(Cc2c(O)ccc3c(=O)c(-c4ccccc4)c(C(F)(F)F)oc23)CC1,0.54
CCOC(=O)Cc1c(C(=O)OCC)nnc2c(-c3ccccc3)c(C)nn12,-1.7
CNC(=O)NNC(=O)c1ccc(C(C)(C)C)cc1,-2.4
O=C1NC(=O)c2cc(Nc3ccccc3)c(Nc3ccccc3)cc21,0.37
Cc1ccc(-c2oc3ccc(C)cc3c(=O)c2O)cc1,-2.2
COc1ccc(-c2nc(Nc3nc4ccccc4o3)ncc2C#N)cc1,1.9
N#Cc1ccc(CSc2ccccc2NC2OC(=O)c3ccccc32)cc1 (centres undefined),3.2
COc1ccc2cc(C(=O)/C=C/N(C)C)ccc2c1,-0.67
Cc1ccc2[nH]c(=O)c(-c3noc(C(C)(C)C)n3)cc2c1,-0.17
COc1ccc2c(c1)C(C)=CC(C)(C)N2C(=O)CSc1nnc(C)s1,-1.9
COc1ccc(OC)c(Nc2nc(-c3ccncc3)cs2)c1,1.7
Nc1ccc(OCc2ccccc2Cl)cc1,-1.6
CC(C)(C)OC(=O)NC1CCN(C(=O)CSCC(=O)O)CC1,0.85
CC1(C)CC(=O)C2=C(C1)Nc1ncnn1C2c1ccccc1 (centres undefined),1.9
CNC(=S)Sc1ccc(F)cc1F,0.92
